{
  "source": "paper PMC4336329",
  "about": "(PLoS ONE, 2015)",
  "note": "The whole screen tested about 310,000 compounds, of which about 14,000 (4.5%) showed an effect of 50% or more. Effects have a minus sign here. Only a selection was taken, and strong results are over-represented in it overall.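 Note: peak tail current of the secondary pulse compared with the same well before compound.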",
  "data": [
    {"target": "human ether-à-go-go-related gene (hERG) potassium channel (human, UniProt Q12809)", "sequence (Q12809 whole entry, looked up)": "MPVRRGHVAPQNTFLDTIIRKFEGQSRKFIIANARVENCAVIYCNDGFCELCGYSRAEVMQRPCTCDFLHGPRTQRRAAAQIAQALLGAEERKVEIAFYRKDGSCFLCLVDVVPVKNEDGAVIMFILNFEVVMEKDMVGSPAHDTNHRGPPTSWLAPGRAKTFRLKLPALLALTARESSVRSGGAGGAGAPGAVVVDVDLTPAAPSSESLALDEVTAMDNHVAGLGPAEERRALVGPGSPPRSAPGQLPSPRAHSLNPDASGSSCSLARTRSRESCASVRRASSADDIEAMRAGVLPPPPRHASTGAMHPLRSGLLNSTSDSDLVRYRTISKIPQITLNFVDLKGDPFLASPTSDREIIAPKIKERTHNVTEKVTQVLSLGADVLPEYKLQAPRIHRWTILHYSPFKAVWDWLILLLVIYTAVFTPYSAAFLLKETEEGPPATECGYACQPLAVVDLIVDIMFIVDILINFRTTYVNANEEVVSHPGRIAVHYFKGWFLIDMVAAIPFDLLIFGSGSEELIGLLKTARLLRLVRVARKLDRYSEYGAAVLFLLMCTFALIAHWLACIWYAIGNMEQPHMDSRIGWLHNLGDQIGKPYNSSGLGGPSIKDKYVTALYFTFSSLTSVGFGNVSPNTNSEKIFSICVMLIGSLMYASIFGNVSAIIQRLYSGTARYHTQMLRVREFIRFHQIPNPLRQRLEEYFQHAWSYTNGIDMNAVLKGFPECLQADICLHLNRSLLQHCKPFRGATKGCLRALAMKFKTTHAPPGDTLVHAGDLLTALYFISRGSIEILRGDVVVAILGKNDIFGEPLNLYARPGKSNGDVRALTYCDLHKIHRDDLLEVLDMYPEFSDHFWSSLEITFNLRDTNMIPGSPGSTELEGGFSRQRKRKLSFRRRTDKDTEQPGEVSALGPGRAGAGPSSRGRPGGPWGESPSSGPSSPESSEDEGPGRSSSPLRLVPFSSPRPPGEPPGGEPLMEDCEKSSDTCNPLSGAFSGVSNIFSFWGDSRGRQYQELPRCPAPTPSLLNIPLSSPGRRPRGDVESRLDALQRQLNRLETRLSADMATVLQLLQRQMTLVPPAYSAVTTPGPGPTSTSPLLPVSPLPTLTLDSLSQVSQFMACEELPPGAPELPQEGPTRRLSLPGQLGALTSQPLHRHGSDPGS", "test": "primary screen, population patch clamp on CHO cells stably expressing hERG; higher = less effect of the substance", "units": {"hERG current change (%, negative = inhibition) at 10uM": "%"}, "values": [
      {"smiles": "O=S(=O)(NCC(c1ccco1)N1CCN(c2ccccc2F)CC1)c1ccc(F)cc1", "note": "(stereo not shown)", "hERG current change (%, negative = inhibition) at 10uM": -11.2},
      {"smiles": "CCC(COC)NCc1cn(-c2ccc(OC)cc2)nc1-c1cccc(F)c1", "note": "(stereo not shown)", "hERG current change (%, negative = inhibition) at 10uM": -70.3},
      {"smiles": "O=[N+]([O-])c1ccc(-c2nnc(-c3ccccc3)c(NCCCO)n2)cc1", "hERG current change (%, negative = inhibition) at 10uM": -67.3},
      {"smiles": "COC(=O)c1sc(SC)c2c1CC(C)(C)C/C2=N/O", "hERG current change (%, negative = inhibition) at 10uM": 10.6},
      {"smiles": "O=C(CN1CCN(Cc2ccccc2)CC1)NC(c1ccccc1)c1ccccc1.O=C(O)C(=O)O", "hERG current change (%, negative = inhibition) at 10uM": -59.8},
      {"smiles": "O=C(CSc1ccc2nnc(-c3ccccc3)n2n1)NCc1ccc2c(c1)OCO2", "hERG current change (%, negative = inhibition) at 10uM": -80.3},
      {"smiles": "Cc1cc[n+](CC(=O)c2cccc([N+](=O)[O-])c2)c2ccccc12.[Br-]", "hERG current change (%, negative = inhibition) at 10uM": -58.8},
      {"smiles": "Cc1cccc(NC(=O)C2CCCN2/C=C/C(=O)C(F)(F)F)c1C", "note": "(stereo not shown)", "hERG current change (%, negative = inhibition) at 10uM": 4.61},
      {"smiles": "O=C(/C=C/c1ccccc1[N+](=O)[O-])N1CCN(C(=O)c2ccco2)CC1", "hERG current change (%, negative = inhibition) at 10uM": -45.6},
      {"smiles": "CCS(=O)(=O)N1N=C(c2cccc(NS(C)(=O)=O)c2)CC1c1ccc(C)cc1", "note": "(stereo not shown)", "hERG current change (%, negative = inhibition) at 10uM": -73.9},
      {"smiles": "CCOc1ccc(C(=O)N2CCN(C(=O)c3ccco3)CC2)cc1OCC", "hERG current change (%, negative = inhibition) at 10uM": -5.57},
      {"smiles": "O=C(Cn1ccc([N+](=O)[O-])n1)N1CCc2ccccc21", "hERG current change (%, negative = inhibition) at 10uM": -2.32},
      {"smiles": "Cc1ccc(S(=O)(=O)N2CCOCC2)c2nsnc12", "hERG current change (%, negative = inhibition) at 10uM": -3.38},
      {"smiles": "O=C(CN1C(=O)S/C(=C\\c2ccccc2Cl)C1=O)NCCCn1ccnc1", "hERG current change (%, negative = inhibition) at 10uM": -44.5},
      {"smiles": "O=C(CSc1nc2ccccc2c(=O)n1Cc1ccco1)Nc1cccc(O)c1", "hERG current change (%, negative = inhibition) at 10uM": 3.9},
      {"smiles": "Cc1c[nH]c2cccc(OCC(CNC(C)(C)C)OC(=O)c3ccccc3)c12.Cl", "note": "(stereo not shown)", "hERG current change (%, negative = inhibition) at 10uM": 1.02},
      {"smiles": "Cc1cc(C)n(CC(O)Cn2c3ccc(Br)cc3c3cc(Br)ccc32)c(=O)n1", "note": "(stereo not shown)", "hERG current change (%, negative = inhibition) at 10uM": 19.5},
      {"smiles": "O=C(c1cccc(F)c1)N1CCC2(CC1)NCCc1[nH]cnc12", "hERG current change (%, negative = inhibition) at 10uM": 6.92},
      {"smiles": "CC(=O)NCc1ccc(S(=O)(=O)NC(C)CCc2ccccc2)cc1", "note": "(stereo not shown)", "hERG current change (%, negative = inhibition) at 10uM": 13.3},
      {"smiles": "CCCCOC(=O)Nc1nc2ccc([N+](=O)[O-])cc2s1", "hERG current change (%, negative = inhibition) at 10uM": 15.1},
      {"smiles": "CC(=O)c1ccc(OCCCC(=O)N2CCN(S(=O)(=O)c3cc(C)ccc3C)CC2)cc1", "hERG current change (%, negative = inhibition) at 10uM": -37.1},
      {"smiles": "Cc1ccc2c(c1)C(c1ccccc1)N(C(=O)c1c(F)cccc1Cl)CC(=O)N2", "note": "(stereo not shown)", "hERG current change (%, negative = inhibition) at 10uM": -22.3},
      {"smiles": "Cc1ccc(C)c(N2CCN(C(=O)Cc3c(C(=O)O)[nH]c4ccc(Cl)cc34)CC2)c1", "hERG current change (%, negative = inhibition) at 10uM": 10.1},
      {"smiles": "CCOC(=O)c1c(C)n(C)c2ccc(OCC(O)CN3CCCCCC3)cc12.Cl", "note": "(stereo not shown)", "hERG current change (%, negative = inhibition) at 10uM": -18.4},
      {"smiles": "Cc1cccc(Nc2nc(N)nc(CN3CCN(c4ccc(F)cc4)CC3)n2)c1", "hERG current change (%, negative = inhibition) at 10uM": -73.3},
      {"smiles": "CC(C)c1ccc(CNC(=O)C(=O)NCC2CCCO2)cc1", "note": "(stereo not shown)", "hERG current change (%, negative = inhibition) at 10uM": 7.73},
      {"smiles": "Cc1ccccc1NC(=O)c1csc2c1CCCC2", "hERG current change (%, negative = inhibition) at 10uM": -20.9},
      {"smiles": "O=C(CN(CCc1ccccc1)S(=O)(=O)c1ccc(Cl)cc1)N/N=C/c1ccccc1C(=O)O", "hERG current change (%, negative = inhibition) at 10uM": 14.6},
      {"smiles": "NC(=O)c1ccccc1OCC(=O)N1CCCc2ccccc21", "hERG current change (%, negative = inhibition) at 10uM": 14.5},
      {"smiles": "COc1cccc2cc(C(=O)NCc3ccco3)c(=O)oc12", "hERG current change (%, negative = inhibition) at 10uM": 2.32},
      {"smiles": "O=S(=O)(NC1CCCCC1)c1ccc(N2CCOCC2)nc1", "hERG current change (%, negative = inhibition) at 10uM": -2.81},
      {"smiles": "CCOC(=O)N1CCN(c2ccc(C(F)(F)F)cn2)CC1", "hERG current change (%, negative = inhibition) at 10uM": -4.3},
      {"smiles": "CCN(CC)C(=O)CSc1nc2ccccc2c(=O)[nH]1", "hERG current change (%, negative = inhibition) at 10uM": 12.5},
      {"smiles": "O=C1CC2(CCCCC2)Oc2ccc(F)cc21", "hERG current change (%, negative = inhibition) at 10uM": -4.03},
      {"smiles": "COc1ccc(S(=O)(=O)N2CCN(c3ccccn3)CC2)cc1OC", "hERG current change (%, negative = inhibition) at 10uM": -12},
      {"smiles": "O=S(=O)(Nc1cccc(-n2cnnn2)c1)c1ccccc1C(F)(F)F", "hERG current change (%, negative = inhibition) at 10uM": 12},
      {"smiles": "Cc1cccc(CN2CCCC(C(=O)c3ccc4c(c3)OCO4)C2)n1", "note": "(stereo not shown)", "hERG current change (%, negative = inhibition) at 10uM": -49.2},
      {"smiles": "COc1cccc(C(=O)Nc2ccc(NC(=O)Cc3ccccc3)cc2)c1", "hERG current change (%, negative = inhibition) at 10uM": -24.1},
      {"smiles": "Cc1ccc(/C=C/C(=O)OCC(=O)NCCN2C(=O)CSC2=O)cc1", "hERG current change (%, negative = inhibition) at 10uM": -17.9},
      {"smiles": "O=[N+]([O-])c1ccc(Sc2ccc(F)cc2)nc1", "hERG current change (%, negative = inhibition) at 10uM": 11.2},
      {"smiles": "CSc1nncc(-c2ccc(F)c(F)c2)n1", "hERG current change (%, negative = inhibition) at 10uM": 10.8},
      {"smiles": "CCCN1CCC(NC23CC4CC(CC(C4)C2)C3)CC1", "hERG current change (%, negative = inhibition) at 10uM": 22.1},
      {"smiles": "CN1CCN(c2ccc([N+](=O)[O-])cc2C(=O)c2ccc(Cl)cc2)CC1", "hERG current change (%, negative = inhibition) at 10uM": -67.4},
      {"smiles": "COCCNC(=O)c1onc(CSc2ccccc2)c1C(=O)O", "hERG current change (%, negative = inhibition) at 10uM": 7.09},
      {"smiles": "CCOC(=O)C1(Cc2ccccc2C)CCCN(C(=O)CN2CCCCC2=O)C1", "note": "(stereo not shown)", "hERG current change (%, negative = inhibition) at 10uM": 14.8},
      {"smiles": "CC(C)NC(=O)CSc1nc2[nH]ncc2c(=O)[nH]1", "hERG current change (%, negative = inhibition) at 10uM": 15.6},
      {"smiles": "Cc1ccc(-c2csc3nc[nH]c(=O)c23)cc1", "hERG current change (%, negative = inhibition) at 10uM": 6.88},
      {"smiles": "COc1ccc(NC2CC(=O)NC2=O)cc1", "note": "(stereo not shown)", "hERG current change (%, negative = inhibition) at 10uM": 5.24},
      {"smiles": "CSc1nc(C)cc(Oc2ccc(OCCOc3ccccc3)nn2)n1", "hERG current change (%, negative = inhibition) at 10uM": -23.2},
      {"smiles": "COc1cc(-c2[nH]ncc2CN2CCN(c3cccc(C)n3)CC2)cc(OC)c1OC", "hERG current change (%, negative = inhibition) at 10uM": -47.3},
      {"smiles": "COc1ccc(OCCSc2nnc(CCNC(=O)c3ccc(OC)cc3)n2C)cc1", "hERG current change (%, negative = inhibition) at 10uM": -6.83},
      {"smiles": "O=C(CN1CCN(S(=O)(=O)N2CCCCC2)CC1)Nc1ccc(Br)cc1", "hERG current change (%, negative = inhibition) at 10uM": -78.2},
      {"smiles": "CC1CC(C)CN(CC(O)COc2ccc3c(c2)CCC3)C1.Cl", "note": "(stereo not shown)", "hERG current change (%, negative = inhibition) at 10uM": -53.2},
      {"smiles": "COc1ccc(/C=C2\\SC(=O)N(CC(=O)Nc3ccccc3O)C2=O)cc1OC", "hERG current change (%, negative = inhibition) at 10uM": 9.72},
      {"smiles": "CCC(Oc1ccccc1)C(=O)Nc1ccccc1C(=O)N1CCN(C)CC1", "note": "(stereo not shown)", "hERG current change (%, negative = inhibition) at 10uM": 0.0528},
      {"smiles": "O=C(Nc1ccccc1C(=O)Nc1ccccn1)c1cccc([N+](=O)[O-])c1", "hERG current change (%, negative = inhibition) at 10uM": -58.2},
      {"smiles": "C=CCOC(=O)c1cn(CC)c2nc(C)ccc2c1=O", "hERG current change (%, negative = inhibition) at 10uM": -5.77},
      {"smiles": "CC1Cc2ccccc2N1C(=O)CSc1nnc(N)s1", "note": "(stereo not shown)", "hERG current change (%, negative = inhibition) at 10uM": 13},
      {"smiles": "CCS(=O)(=O)Nc1ccc(C2=NN(C(=O)c3ccco3)C(c3cccs3)C2)cc1", "note": "(stereo not shown)", "hERG current change (%, negative = inhibition) at 10uM": -1.38},
      {"smiles": "COc1ccc(C(=O)COC(=O)c2ccn(C)n2)cc1", "hERG current change (%, negative = inhibition) at 10uM": -14.5},
      {"smiles": "CC(=O)N1CCN(c2nnc(-c3ccccc3)c3ccccc23)CC1", "hERG current change (%, negative = inhibition) at 10uM": 3.22}
    ]}
  ]
}
